Results taken from PubChem BioAssay AID1159580 (chemical genetic matrix, 2015).
“And” between values parts separate entries of the source, which are not always exact repeats. Equal values may be shown once. In all, about 5,500 compounds went through this assay and about 2,000 (36%) were called active. About 18% were inconclusive and are not listed. No stated cut-off is given here; in the data, active means normalized growth mostly below about 0.91 (no sharp cut-off); inconclusive means no clear call, values can overlap the other calls; inactive means mostly above about 0.92. The list shows a part of the results.

Experiment: chemical genetic growth profiling, strain panel (AID 1159580);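 further: tested at 20 µM; growth read once vehicle control cultures reached saturation at 30 °C; 1 = growth at the plate median or of vehicle wells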
Settings: S. cerevisiae deletion strains, growth OD

Measured: normalized growth

CC1=CC2C(C(C)C)CCC(C)(O)C2CC1 (configuration not stated)
active: locus YDR137W, strain rgp1, stronger effect = lower value 0.771 | locus YDR392W, strain spt3, stronger effect = lower value 0.59
inactive: locus YAL013W, strain DEP1, stronger effect = lower value 1 | locus YAL021C, strain ccr4, stronger effect = lower value 0.981 | locus YAL026C, strain drs2, stronger effect = lower value 1.01 | locus YAL030W, strain snc1, stronger effect = lower value 0.989 | locus YBL061C, strain skt5, stronger effect = lower value 0.991 | locus YBR009C, strain hhf1, stronger effect = lower value 0.97 | locus YBR021W, strain FUR4, stronger effect = lower value 0.999 | locus YBR023C, strain chs3, stronger effect = lower value 0.945 | locus YBR171W, strain sec66, stronger effect = lower value 0.974 | locus YBR229C, strain ROT2, stronger effect = lower value 0.949 | locus YBR231C, strain swc5, stronger effect = lower value 1.02 | locus YBR279W, strain paf1, stronger effect = lower value 0.988 | locus YCL011C, strain gbp2, stronger effect = lower value 0.998 | locus YCL016C, strain dcc1, stronger effect = lower value 0.972 | locus YCL029C, strain bik1, stronger effect = lower value 0.953 | locus YCL061C, strain MRC1, stronger effect = lower value 1.01 | locus YCL069W, strain vba3, stronger effect = lower value 0.981 | locus YCR088W, strain abp1, stronger effect = lower value 0.996 | locus YDL005C, strain med2, stronger effect = lower value 0.998 | locus YDL035C, strain GPR1, stronger effect = lower value 0.963 | locus YDL040C, strain nat1, stronger effect = lower value 0.987 | locus YDL074C, strain BRE1, stronger effect = lower value 0.97 | locus YDL101C, strain DUN1, stronger effect = lower value 0.977 | locus YDL134C, strain PPH21, stronger effect = lower value 1.01 | locus YDL185W, strain tfp1, stronger effect = lower value 0.972 | locus YDL192W, strain arf1, stronger effect = lower value 0.934 | locus YDR001C, strain nth1, stronger effect = lower value 0.992 | locus YDR069C, strain doa4, stronger effect = lower value 1.01 | locus YDR101C, strain arx1, stronger effect = lower value 0.969 | locus YDR159W, strain sac3, stronger effect = lower value 0.915 | locus YDR162C, strain NBP2, stronger effect = lower value 0.956 | locus YDR195W, strain ref2 1.03 | locus YDR297W, strain sur2, stronger effect = lower value 0.979 | locus YDR318W, strain mcm21, stronger effect = lower value 0.959 | locus YDR334W, strain swr1, stronger effect = lower value 1.03 | locus YDR335W, strain msn5, stronger effect = lower value 0.977 | locus YDR388W, stronger effect = lower value 0.985 | locus YDR502C, strain sam2, stronger effect = lower value 1.02 | locus YEL003W, strain gim4, stronger effect = lower value 1 | locus YEL037C, strain rad23, stronger effect = lower value 0.997 | locus YEL061C, strain CIN8 (second series), stronger effect = lower value 1 | locus YEL061C, strain CIN8, stronger effect = lower value 0.974 | locus YER015W, strain faa2, stronger effect = lower value 0.991 | locus YER016W, strain bim1, stronger effect = lower value 0.998 | locus YER110C, stronger effect = lower value 0.966 | locus YER111C, strain swi4, stronger effect = lower value 0.995 | locus YER155C, strain BEM2 (second series), stronger effect = lower value 0.875 | locus YER155C, strain BEM2, stronger effect = lower value 0.992 | locus YER167W, strain BCK2, stronger effect = lower value 0.977 | locus YFR010W, strain ubp6, stronger effect = lower value 1.1 | locus YGL078C, strain dbp3, stronger effect = lower value 1.02 | locus YGL086W, strain mad1, stronger effect = lower value 0.978 | locus YGL167C, strain pmr1, stronger effect = lower value 0.98 | locus YGL173C, strain kem1, stronger effect = lower value 0.994 | locus YGL227W, strain vid30, stronger effect = lower value 0.991 | locus YGL240W, strain doc1, stronger effect = lower value 0.959 | locus YGL248W, strain PDE1, stronger effect = lower value 1.02 | locus YGL253W, strain hxk2, stronger effect = lower value 0.998 | locus YGR078C, strain PAC10, stronger effect = lower value 0.981 | locus YGR135W, strain pre9, stronger effect = lower value 1.08 | locus YGR229C, strain SMI1, stronger effect = lower value 0.969 | locus YGR252W, strain gcn5, stronger effect = lower value 1.06 | locus YHR013C, strain ard1, stronger effect = lower value 1.08 | locus YHR027C, strain rpn1, stronger effect = lower value 1.01 | locus YHR030C, strain SLT2, stronger effect = lower value 1 and 0.93 | locus YHR079C, strain IRE1 (second series), stronger effect = lower value 0.987 | locus YHR079C, strain IRE1, stronger effect = lower value 0.918 | locus YHR094C, strain hxt1, stronger effect = lower value 0.983 | locus YHR129C, strain ARP1, stronger effect = lower value 0.993 | locus YHR142W, strain chs7, stronger effect = lower value 0.916 | locus YHR200W, strain rpn10, stronger effect = lower value 1 | locus YIL066C, strain RNR3, stronger effect = lower value 0.968 | locus YIL073C, strain SPO22, stronger effect = lower value 1.04 | locus YIL125W, strain kgd1, stronger effect = lower value 0.961 | locus YIR030C, strain dcg1, stronger effect = lower value 0.981 | locus YJL092W, strain hpr5, stronger effect = lower value 0.996 | locus YJL095W, strain BCK1 (second series), stronger effect = lower value 0.995 | locus YJL095W, strain BCK1, stronger effect = lower value 1.05 and 0.947 | locus YJL115W, strain asf1, stronger effect = lower value 1 | locus YJL129C, strain trk1, stronger effect = lower value 1.01 | locus YJL134W, strain LCB3, stronger effect = lower value 0.979 | locus YJL154C, strain vps35, stronger effect = lower value 0.998 | locus YJL164C, strain tpk1, stronger effect = lower value 0.942 | locus YJL166W, strain qcr8, stronger effect = lower value 0.979 | locus YJL168C, strain set2, stronger effect = lower value 0.992
